From PubChem BioAssay (Tox21) come the findings set out here.

Where “and” joins values, the source holds several entries; their conditions need not be identical. Equal entries are not always repeated. Results filed as inconclusive are left out. A call without a number means that no potency is given here. Some compounds were tested as several samples or in several runs, with calls that do not always agree. Calls of active or inactive are those of the source. The call rests on the fitted dose curve.
Potency means the concentration at half of the fitted maximal effect.

A short description of this experiment: qHTS assay to identify small molecule agonists of the AP-1 signaling pathway - cell viability counter screen (AID 1159525). Further: nearly all actives have a fitted effect of over 55% in size. The settings on record: ME-180 (cervical carcinoma) AP-1-bla cells viability, ATP luminescence, 5 h; series mostly up to 76.8 µM. The source says:
National Center for Advancing Translational Sciences [NCATS]
NIH Chemical Genomics Center [NCGC]
U.S. Environmental Protection Agency [EPA]
National Institutes of Environmental Health Sciences [NIEHS]
National Toxicology Program [NTP]
U.S. Food and Drug Administration [FDA]
Activator protein-1 (AP-1), a transcription factor, plays an important role in tumor genesis by regulating genes involved in cell proliferation, differentiation, apoptosis, and angiogenesis. AP-1 activity is induced by a complex network of signaling pathways that involves extracellular signals, such as growth factors. The AP-1 protein complex formed from c-Fos and c-Jun binding to the AP-1 response element results in transcriptional activation of genes containing such elements within their promoter.
Low molecular weight molecules have been discovered and developed to modulate various components of these signaling pathways, for example, MAP kinase inhibitors. However, many points of pathway modulation remain untested due to the lack of chemical probes making this signaling locus of general interest.
Using a beta-lactamase reporter-gene under control of the AP-1 response element, a cell-based assay [CellSensor(TM) AP-1-bla ME-180 developed by Invitrogen Corp.] was used to measure EGF-induced signaling. The Tox21 10K library compounds were measured for their ability to positively modulate the action of EC50 EGF on reporter gene activity. Compounds were screened in a 15-pt titration series in 1536-well format. The cytotoxicity of the Tox21 compound library against this cell line was tested in parallel by measuring the intra cellular ATP content in the same wells.
Tox21 Assay Protocol Summary:
2500 cells/5uL in Opti-MEM medium containing 0.5% dialyzed FBS, 0.1 mM NEAA, 1 mM sodium pyruvate and 10 mM HEPES was dispensed into 1536-well black wall/clear bottom plates using a Multidrop dispenser and cells were cultured at 37 degrees Celsius overnight. Next day 23 nL of compounds dissolved in DMSO, positive controls or DMSO were delivered to each well using a pin tool. The plates were incubated at 37 degrees Celsius for 5 hours. 1 uL of LiveBLAzerTM B/G FRET substrate (Solution A+B+C+D) was added to each well using a Flying Reagent Dispenser. After incubated at room temperature for 2.5 hours the plates were measured on an EnVision plate reader at Excitation 405nm, Emission1=460nm and Emission 2=530nm. The %Activity was determined from the ratio of 460nm/530nm.
After the plates were read for Beta-Lactamase assay on Envision; 3 ul Cell Titer Glo (Promega) was added to measure the cytotoxicity and the plates were then incubated at RT in dark for 30 min. The luminescence was read on ViewLux (Perkin Elmer, Shelton, CT) using 6 sec exposure. ViewLux data was expressed as relative luminescence units.
For primary data analysis, raw plate reads for each titration point were first normalized relative to […] EGF control (100%) and DMSO only wells (basal, 0%).
For primary data analysis for viability assay, raw plate reads for each titration point were first normalized Tetra n-octyl ammonium bromide control (-100%) and DMSO (control, 100%).
On to `O=c1nc(O)n(Cl)c(=O)n1Cl`, for which the Potency result is “inactive”.

For the molecule `O=S(=O)(O)O`, the Potency entry was “inactive”.

As to `O=C(O)C(Cl)(Cl)Cl`, the Potency entry was “inactive”.

With `CCCCCCCCn1cc[n+](C)c1`, the Potency entry was “inactive”.

As for `C[C@]12CCC(=O)C=C1CC[C@@H]1[C@@H]2CC[C@]2(C)C(=O)CC[C@@H]12`, the Potency entry was “inactive”.

With `C=CCOC(Cn1ccnc1)c1ccc(Cl)cc1Cl` (stereo not given), the Potency result is “inactive”.

Take `CNC`: the Potency result was “inactive”.

With `CC[n+]1ccccc1`, the Potency entry was “inactive”.

`CCCCCCCCCCCCOS(=O)(=O)O`: the Potency was 55 µM (active) and inactive.

As for `COP(=O)(OC)C(O)C(Cl)(Cl)Cl` (stereo not given), the Potency result is “inactive”.

On to `CC(=O)O`, for which the Potency result was “inactive”.

Take `O=C(O)c1nc(Cl)ccc1Cl`: the Potency entry was “inactive”.

As to `COP(=O)(OC)OC=C(Cl)Cl`, the Potency result was “inactive”.

`O=c1[nH]c(=O)n(Cl)c(=O)n1Cl`: the Potency result was “inactive”.

Regarding `O=[N+]([O-])O`, the Potency result was “inactive”.

As for `CCCCCCCCCCCCCC[P+](CCCCCC)(CCCCCC)CCCCCC`, the Potency is 11 µM (active) and 19.7 µM (active) and inactive.

Turning to `OCCOc1ccccc1`, the Potency result was “inactive”.

For the molecule `CCCn1cc[n+](C)c1`, the Potency result is “inactive”.

Take `CC[N+]1(C)CCCC1`: the Potency result was “inactive”.

`Nc1ccc(-c2ccc(N)cc2)cc1`: the Potency result is “inactive”.

Turning to `O=C(O)CC(O)(CC(=O)O)C(=O)O`, the Potency result was “inactive”.

On to `Nc1ccc(Cl)cc1`, for which the Potency result is “inactive”.

Turning to `CCCCCCCCCCn1cc[n+](C)c1`, the Potency result was “inactive”.

On to `CCCC[N+]1(C)CCCC1`, for which the Potency result is “inactive”.

For `Cc1cc(Cl)ccc1OCC(=O)O`, the Potency entry was “inactive”.

For `CCCCn1cc[n+](C)c1`, the Potency result is “inactive”.

Consider `CCCCCCn1cc[n+](C)c1`, for which the Potency entry is “inactive”.

On to `CCC[N+]1(C)CCCCC1`, for which the Potency result is “inactive”.

With `O=P1(N(CCCl)CCCl)NCCCO1` (stereo not given), the Potency entry was “inactive”.

As to `O=C(O)COc1ccc(Cl)cc1Cl`, the Potency result is “inactive”.

For the molecule `CC(=O)[O][Hg][c]1ccccc1`, the Potency is 1.37 µM (active) and 2.45 µM (active) and 4.25 µM (active).

On to `CCCC[n+]1cccc(C)c1`, for which the Potency result is “inactive”.

For `CCOP(=S)(OCC)Oc1ccc2c(C)c(Cl)c(=O)oc2c1`, the Potency entry was “inactive”.

Consider `CCCC[n+]1ccccc1C`, for which the Potency result is “inactive”.

`COc1ccc(N)cc1`: the Potency entry is “inactive”.

On to `Oc1cccc2cccnc12`, for which the Potency was 1.23 µM (active) and inactive.

For the molecule `CC(Cl)(Cl)C(=O)O`, the Potency result was “inactive”.

For `O=[N+]([O-])c1ccccc1O`, the Potency entry was “inactive”.

Consider `CCCCCCCCCCCC(=O)O`, for which the Potency entry is “inactive”.

With `Oc1ccccc1-c1ccccc1`, the Potency entry was “inactive”.
